Experimental data: PubChem BioAssay AID485275 (NMMLSC, 2010)
In all, about 330,000 compounds went through this assay and about 1,400 (0.42%) were called active. For the sample, actives were picked, then their nearest neighbours and some compounds at random. Values without a mark were called inactive.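 Rule for the calls: active = plate passing quality check with inhibition over a set limit, or well fluorescence over plate mean plus 4 SD; inactive = the rest.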

test: inhibitors of Candida efflux pumps in yeast, primary screen, S. cerevisiae, Nile Red, multiplex (AID 485275);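 note: Nile Red retained in pooled yeast measured as flow cytometry median fluorescence; 0% = buffer negative control and 100% = Enniatin B positive control; higher means more Nile Red kept so more efflux inhibition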; details: S. cerevisiae Candida pump triplex, at 10 µM, stronger effect = higher value

Compound	inhibition
CCN(CC)CCn1c2c(c(SCC(=O)Nc3ccc(C(C)C)cc3)nc1=O)CCC2	-0.06%
COc1ccc2sc(-c3ccccc3OC)c(-c3ccc(OCCN4CCCC4)cc3)c2c1	198% (active)
Cc1c(CCOC(=O)CC23CC4CC(CC(C)(C4)C2)C3)sc[n+]1Cc1ccc([N+](=O)[O-])cc1	0.61% (active)
C/C(N)=C(/C#N)C(=O)COC(=O)c1cc(-c2ccc(C)cc2)nc2ccccc12	-0.3%
COCCNC(=O)c1ccc2c(c1)ncn2-c1ccc(C)c(Cl)c1	0.09%
COc1cc(C(=O)NCc2ccc(-n3cccc3)cc2)cc(OC)c1OC	0.13%
CC(C)(C)C1CCC(=NNC(=O)c2cc(-c3ccccc3)n[nH]2)CC1 (configuration not stated)	0.31%
CCN(CC)CC(=O)Nc1nn(-c2ccccc2)nc1C(N)=O	0.02%
O=C(CCCN1C(=O)CSc2ncccc21)N1CCN(c2cccc(C(F)(F)F)c2)CC1	0.01%
CC(C)c1nnc(NC(=O)C2CCCN2S(=O)(=O)c2ccc(Cl)cc2)s1 (configuration not stated)	-0.16%
COc1cccc(CNC(=O)C(=O)NCCC2CCCCN2S(=O)(=O)c2ccc(C)cc2)c1 (configuration not stated)	0.03%
O=C(Cc1ccc(Br)cc1)NCCN1CCOCC1	-0.17%
C/C(N)=C(/C#N)C(=O)COC(=O)c1cc(-c2cccc(Br)c2)nc2ccccc12	37.8% (active)
Cc1ccc(CS(=O)(=O)CCC(=O)NCc2ccc(F)cc2)cc1	0.01%
O=c1oc2ccccc2c(NC2CCCCC2)c1NS(=O)(=O)c1ccc(Cl)cc1	-0.01%
Cc1ccc(-c2csc(NC3OC(=O)c4ccccc43)n2)cc1 (configuration not stated)	0.03%
Cc1ccc(C)c(NC(=O)C(OC(=O)c2ccc(C)s2)c2ccccc2)c1 (configuration not stated)	-0.08%
CCC(Cc1ccccc1)NS(=O)(=O)c1ccc2c(c1)NC(=O)CS2 (configuration not stated)	-0.01%
Cc1ccc2c(C)c(C(=O)N(C)Cc3ccncn3)oc2c1C	1.25%
O=C(CN(c1cccc(Cl)c1)S(=O)(=O)c1ccccc1)NN=C1CCCC1	0.07%
O=C(COC(=O)c1ccc(N2CCCC2=O)cc1)c1ccc(OC(F)F)cc1	0.24%
CC(C)C(=O)N1CCC2(CC1)Oc1ccc(F)cc1C(=O)C21CC(c2ccccc2)=NO1 (configuration not stated)	78.3% (active)
CCCN1CNC(=S)N(CCc2ccccc2)C1	-0.07%
CCn1c(SCc2ccccc2)nc2cc(OC)c(OC)cc2c1=O	-0.05%
O=C(COC(=O)Cn1cnc2ccccc2c1=O)NCc1ccccc1Cl	0.17%
Nc1ccc(N=Nc2ccccc2Cl)c(N)n1	0.15%
COc1ccc(C(=O)C2CCCN(Cc3cccn3-c3ccccn3)C2)c(C)c1 (configuration not stated)	0.98% (active)
